Several values for one entry are separate records, joined by “and”; a condition that tells them apart may be missing. Identical values can stand only once. The whole screen tested about 70,000 compounds, of which about 400 (0.57%) were called active. No stated cut-off is given here; in the data, active means FP signal below about 40; inactive means the rest. Many of the other results were omitted from the sample, so actives are more common in it than they were.

This assay has as its system RMI core complex (RMI1/RMI2) binding to FANCM MM2 peptide, human. Put plainly: disruptors of RMI1/RMI2 association with MM2 peptide – biochemical, fluorescence polarization, human, primary screen (AID 1159607). To be noted: RMI core complex with F-MM2 peptide, at 33 µM, stronger effect = lower value. On the technique in general: Fluorescence polarisation rises when a labelled molecule tumbles more slowly, as on binding a larger partner.
Turning to `CC(=O)O[C@H]1CC[C@@]2(C)C(=CCC3C2CC[C@]2(C)C(=O)CCC32)C1` (stereo not given in full), the FP signal (polarization) is -6 (active).
For the molecule `CC(=O)NS(=O)(=O)c1ccc(NC(=O)c2cccn(Cc3cccc([N+](=O)[O-])c3)c2=O)cc1`, the FP signal (polarization) was 51 (inactive).
Take `COc1ccc2c(c1O)-c1cccc3c1[C@@H](C2)N(C)CC3`: the FP signal (polarization) is 57 (inactive).
On to `CNC(=O)O/N=C\C(C)(C)SC`, for which the FP signal (polarization) is 58 (inactive).
The result for `CN1CCc2cc3c(cc2[C@H]1[C@@H]1OC(=O)c2c1ccc1c2OCO1)OCO3` reads 67 (inactive) and 61 (inactive); that for `CSC(=NCc1ccccc1Cl)N/C(N)=N/[N+](=O)[O-]`, 58 (inactive); that for `NCC(O)c1ccc(O)cc1` (stereo not given), -18 (active) and 54 (inactive) and 46 (inactive).
With `CC(=O)NBr`, the FP signal (polarization) is 53 (inactive).
Regarding `CC12CCC3C(CCC4CC(O)CCC43C)C1C/C(=C\c1ccccc1Cl)C2=O` (stereo not given), the FP signal (polarization) is 62 (inactive).
The result for `c1cncc(OCC2=NCCN2)c1` reads 51 (inactive).

The values are drawn from PubChem BioAssay AID1159607 (Small Molecule Screening Facility, UW Madison, 2016).
